Measured values taken from PubChem BioAssay (NCATS).
Inconclusive results are not listed. Active and inactive are the calls of the source. Unless noted, calls come from the whole dose curve; as a rule, active = well fitted curve in either direction with a large enough effect (not every such curve was filed as active); inconclusive = small, poorly fitted or top-dose-only effect, or another doubt; inactive = flat fitted curve, though single readings scatter.

How the values were obtained:
[1] = biological target: Lysosomal acid glucosylceramidase (Homo sapiens) (UniProt P04062); experiment: Glucocerebrosidase-p2 (AID 348; in the data active = potency below about 10 µM; note: potency is the fitted concentration of half-maximal effect); conditions: purified GBA, blue fluorogenic substrate, 40 min
How it was run: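 Normal human glucocerebrosidase (0.2 nM) with blue fluorogenic substrate (80 uM final) in citrate/phosphate pH 5.9 with 10mM sodium taurocholate, 0.01% tween-20; 40 min RT, NaOH/glycine stop; fluorescence Ex 365/Em 440; AC50 from a titration from 0.6 nM upwards.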

[2] = AP1 Signaling Pathway (AID 357); conditions: ME-180 AP-1-bla reporter, EGF-induced, beta-lactamase ratio, 5 h; at 7.69 µM (top of the series) unless noted;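 note: ME-180 reporter cells stimulated with EGF at its EC50 level; % is set by controls: 0 for no effect and ±100 for the full control effect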
How it was run: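 Cells are seeded overnight, exposed to compound titrations and an EC50 level of EGF for 5 hours at 37 °C, then loaded with CCF4 dye for 2.5 hours. Beta-lactamase activity under the AP-1 element is read as a blue/green ratio.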

[3] = biological target: Cytochrome P450 1A2 (Homo sapiens) (UniProt P05177); experiment: p450-cyp1a2 (AID 410; calls by dose curve; note: potency is the fitted concentration of half-maximal effect;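 for activity change, negative = inhibition: -100% = full effect of reference inhibitor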); conditions: recombinant CYP1A2, luciferin-ME demethylation, luminescence; series mostly up to 11.4 µM
How it was run: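 Luminescent demethylation readout: Luciferin-ME (100uM, equal to Km) turned over by 20nM CYP1A2 for 60 min at room temperature after NADPH regeneration addition, following 10 min compound preincubation. Normalization used 57 uM furafylline as full inhibition.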

[4] = NFAT Signaling Pathway (AID 444); conditions: Jurkat NFAT-bla M1, carbachol, beta-lactamase ratio, 5 h; at 7.69 µM (top of the series) unless noted;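 note: carbachol stimulus at about its EC50 of 1 µM final; % is set by controls: 0 for no effect and ±100 for the full control effect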
How it was run: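 Jurkat cells carrying an NFAT-driven β-lactamase reporter and co-transfected muscarinic M1 receptor were treated with compound plus carbachol (1 uM final, an EC50 level) for 5 h at 37 °C. CCF4 loading followed for 1 h at RT; 460/530 nm ratio gave %activity.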

[5] = Stat Signaling Pathway (AID 446); conditions: ME-180 (cervical carcinoma) SIE beta-lactamase reporter, IL-6 stimulated, 5 h; at 7.69 µM (top of the series) unless noted;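 note: ME-180 cervical cancer cells given 40 pM IL-6 alongside compound; SIE-controlled beta-lactamase reporter measured as 460/530 nm FRET emission ratio; % is set by controls: 0 for no effect and ±100 for the full control effect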
How it was run: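 Compound effects on IL-6-induced STAT reporter activity were measured in ME-180 cells. After overnight culture, cells were co-treated with 40 pM IL-6 for 5 hrs before beta-lactamase substrate loading at room temperature.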

[6] = biological target: Glucocorticoid receptor (Homo sapiens) (UniProt P04150); experiment: GR-GFP Redistribution (AID 450;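 active = compounds whose dose series gives a full or clear partial fitted curve of increased nuclear translocation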; note: potency is the fitted concentration of half-maximal effect); conditions: U2OS GR-GFP nuclear translocation, laser cytometry, 2 h
[7] = biological target: Glucocorticoid receptor (Homo sapiens) (UniProt P04150); experiment: GR-EFC Redistribution (AID 451; calls by dose curve; note: potency is the fitted concentration of half-maximal effect); conditions: CHO-K1 GR-EFC translocation, beta-gal luminescence, 2 h
How it was run: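 CHO-K1 cells stably expressing nuclear-localized β-gal enzyme acceptor and GR fused C-terminally to the enzyme donor fragment; ligand-driven nuclear translocation restores β-gal by complementation. Compounds titrated up to 46 uM final, 2 h at 37 °C; luminescence read.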

[8] = biological target: Mitogen-activated protein kinase 10 (Mus musculus) (UniProt Q61831); experiment: JNK3 AlphaScreen Assay (AID 530); conditions: JNK3 lysate, c-Jun phosphorylation; series mostly up to 57.1 µM;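 note: kinase came from lysate of stimulated human HepG2 cells; signal reports phosphorylation of biotinylated GST-cJun 1-79 at Ser73 with 10 µM ATP; % is set by controls: 0 for no effect and ±100 for the full control effect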
How it was run: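 Phosphorylation of biotinylated GST-cJun(1-79) at Ser73 is measured by AlphaScreen proximity luminescence. Enzyme is JNK3 in HepG2 lysates activated with interleukin-1beta and tumor necrosis factor alpha; ATP is 10 uM final.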

[9] = biological target: 3',5'-cyclic-AMP phosphodiesterase 4B (Homo sapiens) (UniProt Q07343); experiment: qHTS Assay for Inhibitors of PDE-IV (AID 607; active = well fitted activation curve with a large enough effect in the main read-out, with a control signal flat, not every such curve was filed as active; note: % of control where 0% means no effect); conditions: HEK293 ACTOne CNG channel cells, membrane potential fluorescence; series mostly up to 22.9 µM
How it was run: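 ACTOne HEK293 cells carry a modified cAMP-gated CNG channel and express endogenous PDE4; plated 1000 cells/well, compounds up to 22.9 uM final. Membrane-potential dye fluorescence (ex 535/em 590) was read; parental cells received 10 uM forskolin + 100 uM RO 20-1724.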

Sequence of Glucocorticoid receptor (Homo sapiens) (P04150 whole entry, looked up, the tested form may be a part): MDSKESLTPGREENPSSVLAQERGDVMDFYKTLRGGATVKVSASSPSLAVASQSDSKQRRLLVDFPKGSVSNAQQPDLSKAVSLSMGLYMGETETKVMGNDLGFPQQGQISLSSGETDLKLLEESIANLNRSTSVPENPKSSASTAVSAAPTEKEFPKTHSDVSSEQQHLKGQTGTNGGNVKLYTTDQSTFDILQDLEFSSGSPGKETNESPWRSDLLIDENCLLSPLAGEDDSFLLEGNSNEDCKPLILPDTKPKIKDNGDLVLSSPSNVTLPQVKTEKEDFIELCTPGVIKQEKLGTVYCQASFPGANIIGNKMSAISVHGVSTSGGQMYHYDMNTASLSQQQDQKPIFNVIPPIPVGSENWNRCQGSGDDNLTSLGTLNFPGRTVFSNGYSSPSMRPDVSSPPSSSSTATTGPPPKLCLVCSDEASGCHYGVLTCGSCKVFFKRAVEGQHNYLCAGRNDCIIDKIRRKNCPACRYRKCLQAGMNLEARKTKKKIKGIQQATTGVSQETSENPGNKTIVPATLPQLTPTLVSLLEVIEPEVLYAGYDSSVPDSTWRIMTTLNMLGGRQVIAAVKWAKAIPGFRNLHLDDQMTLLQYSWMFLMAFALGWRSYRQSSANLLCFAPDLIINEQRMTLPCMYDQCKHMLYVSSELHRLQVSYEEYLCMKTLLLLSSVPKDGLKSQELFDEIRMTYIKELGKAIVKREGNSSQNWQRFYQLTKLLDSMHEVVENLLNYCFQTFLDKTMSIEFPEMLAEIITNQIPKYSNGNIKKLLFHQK
Sequence of 3',5'-cyclic-AMP phosphodiesterase 4B (Homo sapiens) (Q07343 whole entry, looked up): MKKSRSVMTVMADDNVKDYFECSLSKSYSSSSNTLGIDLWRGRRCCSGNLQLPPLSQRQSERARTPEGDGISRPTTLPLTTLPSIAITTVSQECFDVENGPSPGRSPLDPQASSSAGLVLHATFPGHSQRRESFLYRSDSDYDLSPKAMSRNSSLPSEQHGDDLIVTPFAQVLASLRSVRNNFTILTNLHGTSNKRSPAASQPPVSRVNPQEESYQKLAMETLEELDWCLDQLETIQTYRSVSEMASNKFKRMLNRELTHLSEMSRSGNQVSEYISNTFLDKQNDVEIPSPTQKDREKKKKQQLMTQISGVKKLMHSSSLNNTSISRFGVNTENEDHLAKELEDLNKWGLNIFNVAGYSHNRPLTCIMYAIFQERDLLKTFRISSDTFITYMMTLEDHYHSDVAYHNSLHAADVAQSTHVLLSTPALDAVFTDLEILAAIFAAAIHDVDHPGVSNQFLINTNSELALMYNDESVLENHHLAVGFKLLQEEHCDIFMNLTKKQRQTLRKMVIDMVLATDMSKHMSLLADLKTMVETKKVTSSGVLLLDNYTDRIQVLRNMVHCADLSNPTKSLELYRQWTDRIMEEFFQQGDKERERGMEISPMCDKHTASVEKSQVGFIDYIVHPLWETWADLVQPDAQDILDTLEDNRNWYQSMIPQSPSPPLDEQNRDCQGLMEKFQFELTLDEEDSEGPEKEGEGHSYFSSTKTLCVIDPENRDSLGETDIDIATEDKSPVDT
Sequence of Lysosomal acid glucosylceramidase (Homo sapiens) (P04062 whole entry, looked up): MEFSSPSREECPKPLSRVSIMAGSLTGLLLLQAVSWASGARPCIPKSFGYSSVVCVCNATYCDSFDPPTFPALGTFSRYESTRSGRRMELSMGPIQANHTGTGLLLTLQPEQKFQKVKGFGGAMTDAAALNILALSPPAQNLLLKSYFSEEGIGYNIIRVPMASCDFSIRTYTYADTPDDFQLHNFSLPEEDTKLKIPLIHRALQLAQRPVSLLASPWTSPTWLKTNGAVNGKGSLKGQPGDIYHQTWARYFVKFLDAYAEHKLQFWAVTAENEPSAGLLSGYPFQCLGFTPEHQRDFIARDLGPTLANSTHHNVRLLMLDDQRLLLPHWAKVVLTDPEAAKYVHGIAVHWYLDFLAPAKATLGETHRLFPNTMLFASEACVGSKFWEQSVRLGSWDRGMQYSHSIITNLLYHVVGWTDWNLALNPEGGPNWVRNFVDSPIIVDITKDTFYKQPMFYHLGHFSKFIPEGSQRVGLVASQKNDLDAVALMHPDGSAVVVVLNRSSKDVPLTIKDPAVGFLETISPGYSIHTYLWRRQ
Sequence of Cytochrome P450 1A2 (Homo sapiens) (P05177 whole entry, looked up): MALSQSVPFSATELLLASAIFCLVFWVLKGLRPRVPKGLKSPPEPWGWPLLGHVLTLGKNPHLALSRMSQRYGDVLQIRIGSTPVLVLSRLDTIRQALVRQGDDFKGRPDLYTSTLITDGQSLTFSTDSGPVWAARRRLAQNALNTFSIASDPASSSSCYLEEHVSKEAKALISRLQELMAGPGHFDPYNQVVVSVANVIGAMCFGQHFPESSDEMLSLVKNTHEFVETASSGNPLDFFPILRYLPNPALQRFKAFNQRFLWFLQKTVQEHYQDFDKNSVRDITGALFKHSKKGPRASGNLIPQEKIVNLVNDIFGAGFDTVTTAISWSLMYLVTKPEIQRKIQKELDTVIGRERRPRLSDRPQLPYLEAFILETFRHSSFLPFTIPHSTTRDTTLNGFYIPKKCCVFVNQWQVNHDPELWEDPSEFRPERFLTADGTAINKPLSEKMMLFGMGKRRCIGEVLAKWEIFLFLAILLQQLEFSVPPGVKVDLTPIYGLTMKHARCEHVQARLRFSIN

N[C@@H](Cc1ccccc1)P(=O)(O)O
inactive: Potency [1] > 11.4 µM | activity change, negative = inhibition [2] -2.48% | Potency [3] | activity change, negative = inhibition [4] 12.4% | activity, negative = inhibition [5] -2.79% | Potency [6] > 46 µM | Potency [7] > 9.22 µM | activity change, negative = inhibition [8] 3.3% [at 11.4 µM] | outcome [9]

NS(=O)(=O)c1ccc(-c2ccc([As](=O)(O)O)cc2)cc1
inactive: Potency [1] > 11.4 µM | activity change, negative = inhibition [2] 0.512% | Potency [3] | activity change, negative = inhibition [4] 17.3% | activity, negative = inhibition [5] 6.23% | Potency [6] > 46 µM | Potency [7] > 9.22 µM | activity change, negative = inhibition [8] 2.57% [at 11.4 µM] | outcome [9]

O[C@H](CN1CC1)[C@@H](O)CN1CC1
inactive: Potency [1] > 11.4 µM | activity change, negative = inhibition [2] 10.5% | Potency [3] | activity change, negative = inhibition [4] -21.2% | activity, negative = inhibition [5] 2.88% | Potency [6] > 46 µM | Potency [7] > 9.22 µM | activity change, negative = inhibition [8] 2.9% [at 11.4 µM] | outcome [9]

CSCC[C@@H](N)P(C)(=O)O
inactive: Potency [1] > 11.4 µM | activity change, negative = inhibition [2] 10.2% | Potency [3] | activity change, negative = inhibition [4] 2.01% | activity, negative = inhibition [5] 13.5% | Potency [6] > 46 µM | Potency [7] > 9.22 µM | activity change, negative = inhibition [8] 0.585% [at 11.4 µM] | outcome [9]

C[C@@H]1CC[C@@H]2N(C1)C[C@H]1[C@@](O)([C@H](O)C[C@]3(O)[C@H]4CC[C@H]5[C@]6(O)O[C@]4(C[C@]13O)[C@@]5(C)CC[C@@H]6O)[C@@]2(C)O
inactive: Potency [1] > 11.4 µM | activity change, negative = inhibition [2] 0.655% | Potency [3] | activity change, negative = inhibition [4] 4.97% | activity, negative = inhibition [5] -1.33% | Potency [6] > 46 µM | Potency [7] > 9.22 µM | activity change, negative = inhibition [8] 4.3% [at 11.4 µM] | outcome [9]

C1C[C@@H]2CN(CCCN3CCOCC3)[C@@H](C1)O2
inactive: Potency [1] > 11.4 µM | activity change, negative = inhibition [2] -6.14% | Potency [3] | activity change, negative = inhibition [4] 9.72% | activity, negative = inhibition [5] 11.7% | Potency [6] > 46 µM | Potency [7] > 9.22 µM | activity change, negative = inhibition [8] 4.78% [at 11.4 µM] | outcome [9]

NCCc1ccc(S(=O)(=O)O)cc1[N+](=O)[O-]
inactive: Potency [1] > 11.4 µM | activity change, negative = inhibition [2] -10.6% | Potency [3] | activity change, negative = inhibition [4] -27.3% | activity, negative = inhibition [5] 1.75% | Potency [6] > 46 µM | Potency [7] > 9.22 µM | activity change, negative = inhibition [8] 10.9% [at 11.4 µM] | outcome [9]

O=C(NCP(=O)(O)O)c1cccnc1
inactive: Potency [1] > 11.4 µM | activity change, negative = inhibition [2] 23.1% | Potency [3] | activity change, negative = inhibition [4] 5.87% | activity, negative = inhibition [5] 4.58% | Potency [6] > 46 µM | Potency [7] > 9.22 µM | activity change, negative = inhibition [8] 0.703% [at 11.4 µM] | outcome [9]

C[C@]1(O)CC[C@H]2[C@@H]3[C@@H](O)CC4=CC(=O)CC[C@@]4(C)[C@H]3CC[C@]21C
inactive: Potency [1] > 11.4 µM | activity change, negative = inhibition [2] 1.55% | activity change, negative = inhibition [3] 1.4% [at 2.29 µM] | activity change, negative = inhibition [4] 6.38% | activity, negative = inhibition [5] -1.92% | Potency [6] > 46 µM | Potency [7] > 9.22 µM | activity change, negative = inhibition [8] -3.1% [at 11.4 µM] | outcome [9]

N[C@H](Cc1c[nH]c2ccccc12)P(=O)(O)O
inactive: Potency [1] > 11.4 µM | activity change, negative = inhibition [2] -3.26% | Potency [3] | activity change, negative = inhibition [4] -3.98% | activity, negative = inhibition [5] -3.09% | Potency [6] > 46 µM | Potency [7] > 9.22 µM | activity change, negative = inhibition [8] 4.66% [at 11.4 µM] | outcome [9]

NC(=O)c1ccc(C(=O)Nc2ccc([As](=O)(O)O)cc2)cc1
inactive: Potency [1] > 11.4 µM | activity change, negative = inhibition [2] -1.92% | activity change, negative = inhibition [3] -13.8% [at 2.29 µM] | activity change, negative = inhibition [4] 26.9% | activity, negative = inhibition [5] 5.04% | Potency [6] > 46 µM | Potency [7] > 9.22 µM | activity change, negative = inhibition [8] 1.99% [at 11.4 µM] | outcome [9]

O=C(O)[C@@H](O)[C@@H](O)[C@@H]1[O][Sb][O][C@@H]1CO
inactive: Potency [1] > 11.4 µM | activity change, negative = inhibition [2] 4.54% | activity change, negative = inhibition [3] -5.1% [at 2.29 µM] | activity change, negative = inhibition [4] 5.74% | activity, negative = inhibition [5] 1.94% | Potency [6] > 46 µM | Potency [7] > 9.22 µM | activity change, negative = inhibition [8] 1.63% [at 11.4 µM] | outcome [9]

COC(=O)[C@H]1C(=O)[C@H](C(=O)OC)[C@@H]2CC[C@H]1N2C
active: Potency [3] 0.794 µM
inactive: Potency [1] > 11.4 µM | activity change, negative = inhibition [2] 12.9% | activity change, negative = inhibition [4] 11.3% | activity, negative = inhibition [5] 7.99% | Potency [6] > 46 µM | Potency [7] > 9.22 µM | activity change, negative = inhibition [8] 4.63% [at 11.4 µM] | outcome [9]
